# Counter-ions that a name gives are not always drawn. ± gives the standard deviation or the standard deviation of the averaged measurements.
# Tests used:
# Conditions in all cases: 25 µM; exposure: 24-48 hpf
# [1] = tested on: Danio rerio Tg(wt1b:EGFP) embryo, pronephros; assay: glomerular separation, fold change vs DMSO control; higher = glomeruli further apart (abnormal)
# Outline: (§1)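 Distances and angles describing the pronephros were computed by a Fiji macro from 16 reference points set manually on maximum projections of dorsal images. These images came from dechorionated Tg(wt1b:EGFP) zebrafish embryos held in agarose-filled 96-well plates after exposure to 25 μM compound in 0.5% DMSO, in HEPES-buffered E3 with 0.003% PTU, from 24 to 48 hpf at 28.5°C. Any value more than 2 SD from the feature mean was excluded. Features are stated as fold change relative to the mean of same-day DMSO-treated embryos.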
# [2] = tested on: Danio rerio Tg(wt1b:EGFP) embryo, pronephros; assay: glomerular width (mean of left and right), fold change vs DMSO control; higher = wider glomerulus
# Outline: as §1
# [3] = tested on: Danio rerio Tg(wt1b:EGFP) embryo, pronephros; assay: fraction of imaged embryos annotated as normal kidney; higher = less nephrotoxic; extreme values may be limits of the assay
# Outline: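 Zebrafish embryos carrying Tg(wt1b:EGFP) were dechorionated and exposed to 25 μM compound (0.5% DMSO) between 24 and 48 hpf at 28.5°C. Their pronephroi were imaged by widefield fluorescence, and each embryo was classed by hand from maximum projections. The measure is the fraction of embryos per treatment falling in the normal-kidney category.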
# [4] = tested on: Danio rerio Tg(wt1b:EGFP) embryo, pronephros; assay: pronephric angle neck segment to proximal convoluted tubule (mean of left and right), fold change vs DMSO control; higher = larger pronephric angle
# Outline: as §1
structure (smiles),measurement,setting,value
C[C@]12CCC(=O)C=C1C=C[C@@H]1[C@@H]2CC[C@@]2(C)[C@H]1CC[C@@]21CCC(=O)O1 [Canrenone],glomerular separation,[1],1.24 ± 0.51
same,glomerular width,[2],0.798 ± 0.02
same,fraction of imaged embryos annotated as normal kidney,[3],0.818
same,pronephric angle neck segment,[4],1.07 ± 0.031
CN1[C@@H]2CC[C@H]1C[C@@H](OC(=O)c1c[nH]c3ccccc13)C2 [Tropisetron hydrochloride],glomerular separation,[1],1.8 ± 0.91
same,glomerular width,[2],1.02 ± 0.051
same,fraction of imaged embryos annotated as normal kidney,[3],0.667
same,pronephric angle neck segment,[4],1.06 ± 0.067
CC(C(=O)O)c1cccc(C(=O)c2ccccc2)c1 (stereo not drawn) [Ketoprofen],glomerular separation,[1],1.58 ± 0.77
same,glomerular width,[2],0.83 ± 0.037
same,pronephric angle neck segment,[4],1.1 ± 0.028
O=C(O)CCc1nc(-c2ccccc2)c(-c2ccccc2)o1 [Oxaprozin],glomerular separation,[1],4.33 ± 1.5
same,glomerular width,[2],0.672 ± 0.032
same,fraction of imaged embryos annotated as normal kidney,[3],0
same,pronephric angle neck segment,[4],1.87 ± 0.14
C[C@H]1c2cccc(O)c2C(=O)C2=C(O)[C@]3(O)C(=O)C(C(N)=O)=C(O)[C@@H](N(C)C)[C@@H]3[C@@H](O)[C@@H]21 [Doxycycline hydrochloride],glomerular separation,[1],1.09 ± 0.26
same,glomerular width,[2],1.02 ± 0.055
same,fraction of imaged embryos annotated as normal kidney,[3],0.833
same,pronephric angle neck segment,[4],1.034 ± 0.01
CCc1cccc(CC)c1NC(=O)CN(CC(=O)O)CC(=O)O [Etifenin],glomerular separation,[1],1.34 ± 0.55
same,glomerular width,[2],1.052 ± 0.01
same,fraction of imaged embryos annotated as normal kidney,[3],0.667
same,pronephric angle neck segment,[4],1.01 ± 0.015
CC(=O)OC[C@H]1O[C@@H]([S-])[C@H](OC(C)=O)[C@@H](OC(C)=O)[C@@H]1OC(C)=O.CCP(CC)CC.[Au+] [Auranofin],glomerular separation,[1],1.55 ± 0.79
same,glomerular width,[2],0.789 ± 0.038
same,fraction of imaged embryos annotated as normal kidney,[3],0.417
same,pronephric angle neck segment,[4],1.19 ± 0.024
NCCCC(O)(P(=O)(O)O)P(=O)(O)O [Alendronate sodium],glomerular separation,[1],0.796 ± 0.25
same,glomerular width,[2],0.984 ± 0.03
same,fraction of imaged embryos annotated as normal kidney,[3],0.833
same,pronephric angle neck segment,[4],1 ± 0.041
CC(C)CN(C[C@@H](O)[C@H](Cc1ccccc1)NC(=O)O[C@H]1CO[C@H]2OCC[C@H]21)S(=O)(=O)c1ccc(N)cc1 [Darunavir],glomerular separation,[1],1.16 ± 0.42
same,glomerular width,[2],0.976 ± 0.018
same,pronephric angle neck segment,[4],0.9599 ± 0.0035
CC(N)C12CC3CC(CC(C3)C1)C2 (stereo not drawn) [Rimantadine Hydrochloride],glomerular separation,[1],0.846 ± 0.35
same,glomerular width,[2],0.967 ± 0.064
same,fraction of imaged embryos annotated as normal kidney,[3],0.917
same,pronephric angle neck segment,[4],1.04 ± 0.04
c1ccc([C@H]2CN3CCSC3=N2)cc1 [Levamisole hydrochloride],glomerular separation,[1],0.699 ± 0.16
same,glomerular width,[2],1.08 ± 0.018
same,fraction of imaged embryos annotated as normal kidney,[3],0.917
same,pronephric angle neck segment,[4],0.979 ± 0.016
CN(C)CCOC(=O)COc1ccc(Cl)cc1 [Meclofenoxate hydrochloride],glomerular separation,[1],1.19 ± 0.36
same,glomerular width,[2],1.02 ± 0.049
same,fraction of imaged embryos annotated as normal kidney,[3],0.667
same,pronephric angle neck segment,[4],1.05 ± 0.057
Nc1nc2[nH]cc(CCc3ccc(C(=O)N[C@@H](CCC(=O)O)C(=O)O)cc3)c2c(=O)[nH]1 [Pemetrexed disodium],glomerular separation,[1],0.831 ± 0.39
same,glomerular width,[2],1.08 ± 0.041
same,fraction of imaged embryos annotated as normal kidney,[3],0.833
same,pronephric angle neck segment,[4],0.972 ± 0.057
CC(C)OC(=O)C(C)(C)Oc1ccc(C(=O)c2ccc(Cl)cc2)cc1 [Fenofibrate],glomerular separation,[1],6.84 ± 3.3
same,glomerular width,[2],0.648 ± 0.076
same,fraction of imaged embryos annotated as normal kidney,[3],0
same,pronephric angle neck segment,[4],1.801 ± 0.0082
CC1(C)[C@H](C(=O)O)N2C(=O)C[C@H]2S1(=O)=O [Sulbactam],glomerular separation,[1],0.653 ± 0.18
same,glomerular width,[2],1.07 ± 0.04
same,pronephric angle neck segment,[4],0.952 ± 0.039
CNCCCN1c2ccccc2CCc2ccccc21 [Desipramine hydrochloride],glomerular separation,[1],0.966 ± 0.26
same,glomerular width,[2],0.996 ± 0.032
same,fraction of imaged embryos annotated as normal kidney,[3],0.833
same,pronephric angle neck segment,[4],1 ± 0.047
CCN(CC)C(=O)C1(c2ccccc2)CC1CN (stereo not drawn) [Milnacipran hydrochloride],glomerular separation,[1],0.724 ± 0.23
same,glomerular width,[2],1.19 ± 0.037
same,fraction of imaged embryos annotated as normal kidney,[3],1
same,pronephric angle neck segment,[4],0.9653 ± 0.008
CC(C)c1ccc2oc3nc(N)c(C(=O)O)cc3c(=O)c2c1 [Amlexanox],glomerular separation,[1],1.84 ± 0.69
same,glomerular width,[2],1.04 ± 0.036
same,pronephric angle neck segment,[4],0.955 ± 0.017
NS(=O)(=O)c1cc2c(cc1Cl)NCNS2(=O)=O [Hydrochlorothiazide],glomerular separation,[1],1.03 ± 0.25
same,glomerular width,[2],0.972 ± 0.024
same,fraction of imaged embryos annotated as normal kidney,[3],0.833
same,pronephric angle neck segment,[4],0.937 ± 0.013
CCCCOc1cc(C(=O)OCCN(CC)CC)ccc1N [Benoxinate hydrochloride],glomerular separation,[1],0.798 ± 0.38
same,glomerular width,[2],1.07 ± 0.018
same,fraction of imaged embryos annotated as normal kidney,[3],0.833
same,pronephric angle neck segment,[4],0.9693 ± 0.0068
CCOC(=O)C1=C(C)NC(C)=C(C(=O)OC)C1c1cccc([N+](=O)[O-])c1 (stereo not drawn) [Nitrendipine],glomerular separation,[1],5.49 ± 1
same,glomerular width,[2],0.6357 ± 0.0031
same,fraction of imaged embryos annotated as normal kidney,[3],0
same,pronephric angle neck segment,[4],1.29 ± 0.044
N[C@@H](C(=O)N[C@@H]1C(=O)N2C(C(=O)O)=C(Cl)CC[C@H]12)c1ccccc1 [Loracarbef],glomerular separation,[1],1.06 ± 0.25
same,glomerular width,[2],1.08 ± 0.011
same,fraction of imaged embryos annotated as normal kidney,[3],0.917
same,pronephric angle neck segment,[4],0.999 ± 0.025
CCOc1ccc2nc(S(N)(=O)=O)sc2c1 [Ethoxzolamide],glomerular separation,[1],2.05 ± 1.5
same,glomerular width,[2],1.08 ± 0.0034
same,pronephric angle neck segment,[4],1.2306 ± 0.00079
CCC(C)(C)C(=O)O[C@H]1C[C@@H](C)C=C2C=C[C@H](C)[C@H](CC[C@@H]3C[C@@H](O)CC(=O)O3)[C@H]21 [Simvastatin],glomerular separation,[1],4.7 ± 1.8
same,glomerular width,[2],0.658 ± 0.034
same,pronephric angle neck segment,[4],1.8 ± 0.065
CC(C)NCC(O)COc1cccc2[nH]ccc12 (stereo not drawn) [Pindolol],glomerular separation,[1],0.674 ± 0.2
same,glomerular width,[2],0.901 ± 0.021
same,fraction of imaged embryos annotated as normal kidney,[3],0.909
same,pronephric angle neck segment,[4],0.984 ± 0.025
N[C@@H](Cc1cc(I)c(Oc2ccc(O)c(I)c2)c(I)c1)C(=O)O [Liothyronine],glomerular separation,[1],0.912 ± 0.45
same,glomerular width,[2],0.9338 ± 0.0093
same,pronephric angle neck segment,[4],1.01 ± 0.018
CN(C)CCCN1c2ccccc2Sc2ccc(C(F)(F)F)cc21 [Triflupromazine hydrochloride],glomerular separation,[1],0.863 ± 0.37
same,glomerular width,[2],1.033 ± 0.0067
same,pronephric angle neck segment,[4],0.954 ± 0.014
O=C1CN(/N=C/c2ccc(-c3ccc([N+](=O)[O-])cc3)o2)C(=O)N1 [Dantrolene sodium salt],glomerular separation,[1],1.46 ± 0.66
same,glomerular width,[2],0.974 ± 0.084
same,fraction of imaged embryos annotated as normal kidney,[3],0.833
same,pronephric angle neck segment,[4],1.02 ± 0.016
CCCCC(=O)N(Cc1ccc(-c2ccccc2-c2nnn[nH]2)cc1)[C@H](C(=O)O)C(C)C [Valsartan],glomerular separation,[1],0.756 ± 0.22
same,glomerular width,[2],1.09 ± 0.026
same,fraction of imaged embryos annotated as normal kidney,[3],1
same,pronephric angle neck segment,[4],0.991 ± 0.021

# — the supplement of paper PMC7366291
